# Tau fibril ThT = tau fibrillization inhibition (ThT binding) | P10636 | recombinant tau K18 P301L, heparin-induced fibrillization, ThT fluorescence | Potency, µM (highest dose often 57.4 µM), inactives show at the top dose activity, negative = inhibition, most hits filed as inhibitors | actives 2.1% (n = 270,000) | AID 1460; further: on the % scale 0 is the no-effect control and ±100 the full control effect; nearly all actives have a fitted effect of over 55% in size
# Target sequence (P10636 561-689 P618L limits assumed): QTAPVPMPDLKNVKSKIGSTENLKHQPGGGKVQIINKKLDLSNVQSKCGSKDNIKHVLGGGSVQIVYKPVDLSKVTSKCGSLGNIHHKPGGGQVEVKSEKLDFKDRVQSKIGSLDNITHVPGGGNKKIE
#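 Aggregation was driven by heparin (20 uM final) acting on recombinant tau […] bearing P301L in 100 mM sodium acetate pH 7; fibrils were detected with Thioflavin T.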
# HTT aggregate = mutant huntingtin aggregation inhibition | PC12 HttQ103-GFP aggregates, Acumen cytometry, 40 h | Potency, µM (series often up to 46.1 µM), without a hit: top-dose activity change, negative = inhibition, hits mostly inhibitors | actives 1.1% (n = 220,000); further: on the % scale 0 is the no-effect control and ±100 the full control effect; nearly all actives have a fitted effect of over 60% in size
#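 Using laser scanning cytometry, GFP-positive aggregates were counted after lysis of PC12 cells induced with 100 nM tebufenozide to express HTT exon 1 Q103–GFP. Compounds were tested in titration.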
# HTT cytoprotect = cytoprotection in Huntington HTT-Q103 PC12 cell model. PC12 HTT-Q103 induced, cytoprotection, ATP luminescence, 40 h. Potency, µM (series often up to 56.4 µM), for the others: cytoprotection (ATP increase), hits mostly activators. actives 0.14% (n = 230,000); further: % of control where 0% means no effect; nearly all actives have a fitted effect of over 45% in size
#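 Compounds were screened for protection of PC12 cells against cell death after tebufenozide induction (100 nM final) of mutant Huntingtin exon 1 (Q103) fused to GFP.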
# Tau fluor cs = counter-screen for tau fibril formation inhibitors; Potency, µM (doses to about 57.7 µM), inactives show at the highest dose activity change, negative = decrease; tau K18 P301L Alexa594 fluorescence, heparin fibrillization; AID 1463; actives 0.93% (n = 280,000); further: on the % scale 0 is the no-effect control and ±100 the full control effect; nearly all actives have a fitted effect of over 55% in size
#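 Human tau K18 P301L (15 uM unlabeled, 0.24 uM Alexa 594-labeled) in 100 mM sodium acetate pH 7 with 20 uM heparin, 6 hr at 37 C. ThT 30 uM added, 1 hr ambient; Alexa 594 FP and total fluorescence read at 555/632 nm.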
# Tau FP inhib = blocks human tau fibril formation measured by polarization; P10636; K18 P301L tau heparin fibrillization, Alexa594 FP, 6 h; Potency, µM (top dose mostly 57.7 µM), inactives show at the top dose activity, negative = inhibition, actives largely listed as inhibitors; actives 0.39% (n = 280,000); further: on the % scale 0 is the no-effect control and ±100 the full control effect; nearly all actives have a fitted effect of over 55% in size
#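 FP of Alexa 594-tau after heparin (20 uM) induction. Substrate: human K18 P301L, 15 uM unlabeled, 0.24 uM labeled. Buffer 100 mM sodium acetate pH 7. 6 hr, 37 C.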
# * = called active by the depositor; ? = inconclusive; . = no result shown; [ ] = dose if it differs, or a comment. Most compounds without a hit are left out; they make up all but 3.7% or so of the library. The call rests on the fitted dose curve; in most records, active means well fitted curve in the direction sought with a large enough effect; inconclusive means small, poorly fitted or top-dose-only effect, or another doubt; inactive means no such curve, though single readings can be large; an effect the other way counts as inactive or inconclusive. Potency means the concentration at half of the fitted maximal effect.
SMILES,Tau fibril ThT,HTT aggregate,HTT cytoprotect,Tau fluor cs,Tau FP inhib
NCC1CCC(N)C(O[C@@H]2C(O)[C@H](O[C@H]3OC(CO)C(O)C(N)C3O)[C@@H](N)C[C@H]2N)O1 (stereo partly specified),-4%,-7%,-4%,-7%,-12%
CC(=O)c1ccc2c(c1)C1C=CCC1C(c1ccncc1)N2 (stereo unspecified),14µM*,0%,-25%,?,?
Cc1cc(/C=N/Nc2ccc([N+](=O)[O-])cn2)c(C)n1-c1ccc(C(=O)O)cc1,4.5µM*,-16%,-13%,?,?
Cn1c(SCCC#N)nnc1-c1ccc(F)cc1,-1%,22%,-17%,-3%,10%
CC1=NN(C(N)=S)C(=O)C1N=Nc1cccc2ccccc12 (stereo unspecified),4µM*,.,.,?,-9%
Cc1ccc(NC(=S)N(C)Cc2cn(C)c3ccccc23)cc1,-13%,35µM*,8%[10 µM],-25%,0%
COc1ccc(-c2cn(-c3ccc(C)cc3)c(S(=O)(=O)CC(=O)Nc3ccccc3)n2)cc1,-9%,.,.,-29%,-16%
Cc1cc(C)n(-c2ccc3cccc(NS(C)(=O)=O)c3n2)n1,3%,8.9µM*,-59%,-6%,-2%
Cc1nc2ccc(NS(=O)(=O)c3c(C)c(C)cc(C)c3C)cc2s1,-4%,13µM*,-67%,-28%,-7%
CN(C)c1nc(-c2ccccn2)nnc1-c1ccccc1,-1%,-29%[9.22 µM],-32%,-2%,-5%
Cc1ccc(-n2nnnc2CNC(=O)c2ccccc2F)cc1C,2%,.,.,-3%,-7%
O=C(O)CC(C(=O)O)N1C(=O)/C(=C/C=C/c2ccco2)SC1=S (stereo unspecified),13µM*,-1%[9.22 µM],11%[10 µM],-22%,?
Cc1cc(C)c(S(=O)(=O)n2ccc3ccccc32)c(C)c1,-15%,10µM*,-78%,-25%,?
COc1ccc(NS(=O)(=O)c2ccc3[nH]c4c(c3c2)CCCC4)c(OC)c1,-7%,.,.,16µM*[quencher],15%
NC(=O)c1ccc(N=Nc2c(-c3ccccc3)[nH]n(-c3ccccc3)c2=O)cc1,?,0%,-3%,?,15%
Cc1cccc(N2C(=O)CC(Sc3nc(C)cc(C)n3)C2=O)c1 (stereo unspecified),-13%,3%[9.22 µM],3%,-7%,-10%
Cc1cccc(CS(=O)(=O)c2ncc(Cl)c(C(=O)NCc3ccccc3)n2)c1,5%,.,.,1%,4%
COC(=O)c1ccc(NC(=O)CC2C(=O)N(c3cccc(C)c3)C(=O)N2C2CCCC2)cc1 (stereo unspecified),-3%,.,.,?,-11%
O=C(Nc1ccc(-c2csc(Nc3ccccc3)n2)cc1)c1cc([N+](=O)[O-])cc(C(F)(F)F)c1,3.5µM*,-23%[9.22 µM],16%[10 µM],4µM*[quencher],0%
Oc1oc(-c2ccccc2)nc1C=Nc1ccccc1,?,17%,-30%,-28%,6%
CCCC(=O)OCCNc1cc(Sc2nccn2C)c2nonc2c1[N+](=O)[O-],7.1µM*,11µM*,-26%[10 µM],?,?
C=CC1=C2C=C(C3CC3)N(C3CCCC3)C=C2C(=O)C(C)(OC(=O)c2ccco2)C1=O (stereo unspecified),-6%[11.5 µM],.,-31%[10 µM],-3%[11.6 µM],0%[11.6 µM]
COc1ccc(Nc2nc(N3CCCC3)c3ccccc3n2)cc1,-16%,?,-70%,?,7%
C[Si](C)(c1ccc(C(=O)O)cc1)c1ccc(C(=O)O)cc1,.,.,10%[10 µM],.,.
Cc1ccc(N=Cc2nc(-c3ccc(C)cc3)oc2O)cc1,?,8%,-27%,-17%,-9%
COc1ccc(NC(=O)c2c(NC(=O)CCC(=O)O)sc3c2CCCCC3)cc1,?,17%[9.22 µM],25%[10 µM],-10%,8%
COC(=O)c1c(SCC(=O)Nc2cccc(Cl)c2C)[nH]c2ccccc2c1=O,16µM*,.,.,-27%,?
Cc1ccc(C(=O)NNC(=O)C2CCN(S(=O)(=O)c3ccc(Cl)cc3)CC2)cc1,3%,-7%,-24%[10 µM],1%,6%

# High-throughput results as filed in PubChem BioAssay.
